Screening data (PubChem)
Pf growth 48h – P. falciparum growth inhibition at 48 hours (one generation); P. falciparum luciferase growth in erythrocytes, 48 h; Potency, µM (series often up to 28.7 µM), inactives show at the top dose activity change, negative = inhibition, hits mostly inhibitors; 310,000 compounds, 5.9% hits; AID 504832; further: potency means the concentration at half of the fitted maximal effect
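Compounds are pin-transferred into medium, infected erythrocytes (2% hematocrit, 0.1% parasitemia final) are added, and plates sit one parasite generation at 37 C in 5% CO2. Detection reagent is then added and luminescence measured.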
HCMV inh – blocks human cytomegalovirus replication | HFF cells, HCMV-luciferase reporter, 72 h; stronger effect = lower value | activity change, negative = inhibition, % at 57.5 µM | 410,000 compounds, 4.5% hits; in the data active means activity change below about -60%; inconclusive means no clear call, values can overlap the other calls; inactive means above about -39%
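Luciferase read-out from HCMV-luciferase-infected HFFs (MOI 1 PFU/cell) 72 h post infection at 37C; compounds added after 16 h cell attachment; activity normalized between buffer-only basal and Salinomycin (10uM) inhibitor controls.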
Pf growth 96h – inhibits malaria parasite growth, 96 h; Potency, µM (series often up to 28.7 µM), inactives show top-dose activity change, negative = inhibition, usual class: inhibitors; 320,000 compounds, 6.9% hits; P. falciparum luciferase reporter growth, 96 h; further: potency means the concentration at half of the fitted maximal effect
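96 h incubation, 37 C, 5% CO2, of luciferase-reporter P. falciparum-infected RBCs (2% hematocrit, 0.05% parasitemia final) with test compounds; endpoint luminescence.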
HCV inh – HCV inhibition; Potency, µM (doses to about 41.8 µM), for inactives: top-dose activity change, negative = inhibition, hits mostly inhibitors; AID 651820; 340,000 compounds, 3.4% hits; Huh7.5.1 HCVcc-Cre infection, luciferase reporter, 44 h; further: potency means the concentration at half of the fitted maximal effect
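Antiviral activity was scored by luciferase reporter output from cells infected with HCVcc-Cre (~0.5 moi) in presence of compound, 44 h infection period, cells seeded 1,000/well 4 h prior.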
Active calls of the source: *; [ ] = dose if it differs, or a comment. An excerpt weighted towards active compounds, which were near 13% of everything screened. Unless noted, the call rests on the fitted dose curve; in most records, active means well fitted inhibition curve with a large enough effect; inconclusive means small, poorly fitted or top-dose-only effect, or another doubt; inactive means no such curve, though single readings can be large or run the other way. On the % scale 0 is the no-effect control and ±100 the full control effect.

What do the screens show for `CCCN(CCC)CCCNC(=O)C1c2cc(OC)c(OC)cc2C(=O)N(C)C1c1cccs1` (centres undefined)?
HCMV inh: 29; Pf growth 96h: 28%; HCV inh: 2%

Results for O=S(=O)(c1ccc(SCCOc2ccccc2)nc1)N1CCCC1 ?
Pf growth 48h: inconclusive; HCMV inh: -9; Pf growth 96h: inconclusive; HCV inh: inconclusive

What do the screens show for `CC1CCC(NC(=O)c2ccc3c(c2)N(Cc2ccccc2F)C(=O)c2ccccc2S3)CC1` (centres undefined)?
HCMV inh: 67

How did COc1ccccc1Nc1nc(N)nc(CSc2nccc(C)n2)n1 do in these assays?
Pf growth 48h: 6%; HCMV inh: 8; Pf growth 96h: 0.93µM*; HCV inh: 8%

Results for CCC1C/C(=C/c2ccco2)C(=O)/C(=C/c2ccco2)C1 (centres undefined) ?
Pf growth 48h: -11%; Pf growth 96h: 9.3µM*; HCV inh: inconclusive

How did COc1ccc(Cn2c(C3CCCCC3)nc3c(c(=O)c4ccccc4n3C)c2=O)cc1 do in these assays?
Pf growth 48h: 3.3µM*; Pf growth 96h: 2.3µM*; HCV inh: inconclusive

How did CC(=O)C(Sc1nc(-c2ccccc2Cl)nc2c1c(=O)n(C)c(=O)n2C)C(=O)N(C)C (centres undefined) do in these assays?
HCMV inh: -34

Results for CCOC(=O)c1ccc(N(C(=O)c2cnccn2)C(C(=O)NC2CCCCC2)c2cn(C)nc2C)cc1 (centres undefined) ?
Pf growth 48h: inconclusive; HCMV inh: 4; Pf growth 96h: inconclusive; HCV inh: -4%

Results for COCCCNc1nc2c(S(=O)(=O)c3ccc(C)c(C)c3)nnn2c2ccc(Cl)cc12 ?
HCMV inh: 6

Results for Cc1ccc(C)c(CN2C(=O)C3CCCN3c3ccc(C#N)cc32)c1 (centres undefined) ?
Pf growth 48h: inconclusive; HCMV inh: 0; Pf growth 96h: 9.3µM*; HCV inh: inconclusive

Results for CC(=O)Nc1ccc(NC(=O)c2c([N+](=O)[O-])c(C(C)(C)C)nn2C)cc1 ?
Pf growth 48h: 38%; HCMV inh: -26; Pf growth 96h: 34%; HCV inh: -21%

What do the screens show for `O=C(NCc1ccccc1Cl)c1cccc(OC2CCN(C(=O)C3CC3)CC2)c1`?
Pf growth 48h: 0%; HCMV inh: -34; Pf growth 96h: 8.3µM*; HCV inh: inconclusive

Results for O=[N+]([O-])c1ccc(Sc2nccn2Cc2ccccc2)cc1 ?
Pf growth 48h: 32%; HCMV inh: -77*; Pf growth 96h: 0%; HCV inh: 1%

How did Cc1ccccc1CN1[C@@H](CC(C)C)COc2cc(Br)ccc2S1(=O)=O do in these assays?
HCMV inh: 19

How did CC(=O)Nc1ccc(S(=O)(=O)NNC(=O)NC23CC4CC(CC(C4)C2)C3)cc1 do in these assays?
Pf growth 48h: 6%; HCMV inh: -10; Pf growth 96h: 92%; HCV inh: -1%

What do the screens show for `CCNS(=O)(=O)c1ccc(NC(=O)Nc2cc(C)ccc2OC)cc1`?
Pf growth 48h: 8%; HCMV inh: -15; Pf growth 96h: -7%; HCV inh: 13µM*

What do the screens show for `Cc1ccc(NC(=O)CCCc2c[nH]c3ccccc23)nc1`?
Pf growth 48h: 10%; HCMV inh: -98*; Pf growth 96h: 49%; HCV inh: -22%

How did O=[N+]([O-])c1cccc(-c2ccc(/C=N/Nc3nc(N4CCCCC4)nc(N4CCCCC4)n3)o2)c1 do in these assays?
Pf growth 48h: 2.3µM*; HCMV inh: -6; Pf growth 96h: 11%; HCV inh: 11µM*

How did O=c1c2ccccc2oc2ccc(C#CC3(O)CCCCC3)cc12 do in these assays?
HCMV inh: -35; HCV inh: inconclusive

What do the screens show for `COc1ccc(CNC(=O)C[C@H]2C(=O)N(C3CCCCC3)C[C@@H]2Cc2ccccc2)cc1`?
Pf growth 48h: -8%; HCMV inh: -2; Pf growth 96h: 12µM*; HCV inh: 3%

How did O=C(Nc1c(-c2ccccc2)nc2ccccn12)c1ccc(Br)cc1 do in these assays?
HCMV inh: -19

What do the screens show for `COC(=O)c1cccc(NC(=O)Nc2ccc(Cl)c(Cl)c2)c1`?
Pf growth 48h: inconclusive; HCMV inh: -101*; Pf growth 96h: inconclusive

Results for CCSC1=C(C#N)C(c2ccccc2Cl)C(C(=O)c2cccs2)C(O)(C(F)(F)F)N1 (centres undefined) ?
Pf growth 48h: -13%; HCMV inh: -8; Pf growth 96h: 123%; HCV inh: inconclusive

Results for CCCCCC(=O)Nc1nc(C)c(-c2csc(Nc3ccc(Cl)cc3)n2)s1 ?
Pf growth 48h: 15µM*; HCMV inh: inconclusive; Pf growth 96h: inconclusive; HCV inh: -22%

What do the screens show for `Cc1cc(C)c(C#N)c(SCC(=O)c2ccccc2)n1`?
Pf growth 48h: -11%; HCMV inh: -35; Pf growth 96h: 4.7µM*; HCV inh: -27%

Results for CCOc1ccc(NC(=O)[C@@H](c2ccccc2)N2Cc3ccccc3C2=O)cc1 ?
HCMV inh: -4

What do the screens show for `FC(F)(F)c1cccc(Cc2noc(CN3CCCC(CN4CCCC4)C3)n2)c1` (centres undefined)?
Pf growth 48h: 2.6µM*; HCMV inh: -21; Pf growth 96h: 9.3µM*; HCV inh: -17%

Results for COC(=O)c1ccccc1NC(=O)c1onc(C)c1Cl ?
Pf growth 48h: 31%; HCMV inh: -3; Pf growth 96h: 5.2µM*; HCV inh: -7%

What do the screens show for `O=C(c1ccccc1OC(F)F)N1CCN(S(=O)(=O)c2ccc3c(c2)OCCCO3)CC1`?
Pf growth 48h: 15µM*; HCMV inh: 41; Pf growth 96h: -25%; HCV inh: -6%

How did O=S(=O)(Nc1cccnc1Cl)c1ccc(F)cc1 do in these assays?
Pf growth 48h: -10%; HCMV inh: -2; Pf growth 96h: -8%; HCV inh: 25%

How did N/C(=N\OC(=O)c1ccc([N+](=O)[O-])cc1)c1cccnc1 do in these assays?
Pf growth 48h: 81%; HCMV inh: -6; Pf growth 96h: -18%; HCV inh: 3%

Results for CCN(c1ccccc1)S(=O)(=O)c1ccc(Cl)c(NC(=O)CN2CCCCCC2)c1 ?
Pf growth 48h: 5.9µM*; HCMV inh: inconclusive; Pf growth 96h: inconclusive; HCV inh: 14µM*

What do the screens show for `COc1cc(/C=N/NC(=S)NC2CC3C=CC2C3)cc(OC)c1OC` (centres undefined)?
Pf growth 48h: 5.2µM*; HCMV inh: -61*; Pf growth 96h: 2.9µM*; HCV inh: inconclusive

Results for COc1cccc(NC(=O)C(=O)NCc2ccncc2)c1 ?
Pf growth 48h: 110%; HCMV inh: 64; Pf growth 96h: -26%; HCV inh: -6%

What do the screens show for `CC(NC(=O)c1ccc(-c2ccccc2)cc1)C(c1ccccc1)N1CCOCC1` (centres undefined)?
Pf growth 48h: 7.4µM*; HCMV inh: 0; Pf growth 96h: 10µM*; HCV inh: 20%

Results for Cc1cc(C)nc(/N=C(\N)Nc2ccc(SC(F)F)cc2)n1 ?
Pf growth 48h: 12µM*; HCMV inh: inconclusive; Pf growth 96h: 13µM*; HCV inh: inconclusive

How did COc1ccc(CNc2ncnc3c2cnn3-c2ccc(Cl)cc2)cc1 do in these assays?
HCMV inh: 10
